# Compound activity as filed in PubChem.
# SMN2 splice enh – qHTS Assay for Enhancers of SMN2 Splice Variant Expression; HEK293 SMN2-luciferase splicing reporter, luminescence, 30-36 h; Potency, µM (series often up to 46.1 µM), for the others: at the top dose activity change, positive = activation, most hits filed as activators; actives 2.8% (n = 210,000); AID 1458, 2008; also: % of control where 0% means no effect; nearly all actives have a fitted effect of over 55% in size
#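 HEK293 cells carry an SMN2 […]–luciferase reporter in which exon 7 inclusion puts luciferase in frame. Cells were plated 10-12 h before compound addition, then incubated 30-36 h at 37C. ONE-Glo luminescence was read; sodium butyrate at 4.5 mM final served as control.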
# ELG1 genotoxic – qHTS screen for small molecules that induce genotoxicity in human embryonic kidney (HEK293T) cells expressing luciferase-tagged ELG1; HEK293T ELG1-luciferase reporter, luminescence, 16 h; Potency, µM (top dose mostly 46 µM), without a hit: top-dose activity change, positive = activation, most hits filed as activators; actives 1.3% (n = 330,000); AID 504466, 2011; also: % of control where 0% means no effect; nearly all actives have a fitted effect of over 60% in size
#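 Quantitative HTS format in 1536-well plates. HEK293T ELG1-luciferase reporter cells receive test compound and are incubated 16 hr at 37 °C, 5% CO2; ONE-Glo added, 30 min room temperature, then luminescence read.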
# FLuc counter – qHTS profiling assay for firefly luciferase inhibitor/activator using purifed enzyme and Km concentrations of substrates (counterscreen for miR-21 project); Luciferin 4-monooxygenase (Photinus pyralis), P08659; purified FLuc, Km substrates, luminescence inhibition; Potency, µM (titrated, usually from 57.5 µM), for inactives: top-dose activity change, negative = inhibition, usual class: inhibitors; actives 6.9% (n = 360,000); AID 588342, 2011;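 also: plate controls were vehicle for no effect and reference inhibitor for full effect; nearly all actives have a fitted effect of over 55% in size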
# Target sequence (P08659 whole entry, looked up): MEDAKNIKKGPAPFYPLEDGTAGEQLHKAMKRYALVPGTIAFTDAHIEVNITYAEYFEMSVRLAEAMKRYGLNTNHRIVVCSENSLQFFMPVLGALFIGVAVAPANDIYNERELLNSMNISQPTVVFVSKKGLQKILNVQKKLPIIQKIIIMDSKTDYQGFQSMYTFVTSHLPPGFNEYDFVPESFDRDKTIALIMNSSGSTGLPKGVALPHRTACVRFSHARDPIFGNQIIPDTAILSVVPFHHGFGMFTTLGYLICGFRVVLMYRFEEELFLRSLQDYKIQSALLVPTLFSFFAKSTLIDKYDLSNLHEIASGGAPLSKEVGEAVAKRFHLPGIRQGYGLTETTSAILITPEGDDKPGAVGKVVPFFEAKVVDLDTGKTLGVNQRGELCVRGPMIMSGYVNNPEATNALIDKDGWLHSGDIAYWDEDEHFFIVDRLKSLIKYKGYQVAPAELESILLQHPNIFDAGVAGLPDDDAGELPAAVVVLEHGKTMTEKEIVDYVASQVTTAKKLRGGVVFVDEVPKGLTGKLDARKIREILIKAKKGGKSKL
#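 Biochemical qHTS of compounds, final roughly 60 µM downward over six points, against 10 nM purified firefly luciferase using Km concentrations of substrates (10 uM D-luciferin, 10 uM ATP) in Tris acetate pH 7.5 buffer; luminescence output.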
# Rab9 promoter act – qHTS Assay for Rab9 Promoter Activators; Huh7 Rab9 promoter-luciferase reporter, luminescence, 24 h; actives 2.8% (n = 320,000); Potency, µM (top dose mostly 9.22 µM), inactives show at the top dose activation, negative = inhibition, most hits filed as activators; AID 485297, 2010; also: % of control where 0% means no effect; nearly all actives have a fitted effect of over 60% in size
#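 Quantitative HTS format; Huh7 Rab9-luciferase reporter cells (1500/well) receive compound 2 h post-plating, incubate 24 h at 37 °C, then get luciferase reagent for 10 min before luminescence reading.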
# NPC1 prom act – qHTS Assay for NPC1 Promoter Activators; Huh7 NPC1 promoter luciferase reporter, 24 h; AID 485313, 2010; Potency, µM (doses to about 9.22 µM), inactives show at the highest dose activation, hits mostly activators; actives 2.4% (n = 320,000); also: % of control where 0% means no effect; nearly all actives have a fitted effect of over 60% in size
#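 Cells: Huh7 expressing luciferase under the NPC1 promoter, 1500/well. Seeded 2 h, compound added, incubated 24 h at 37 °C. Luciferase reagent, 10 min ambient, then luminescence.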
# The depositor's hits bear a star; ? = inconclusive; . = no result shown; [ ] = another dose, or the depositor's remark. Most compounds without a hit are left out; they make up all but 7.5% or so of the library. Calls follow the shape of the dose curve; as a rule, active = well fitted curve in the direction sought with a large enough effect; inconclusive = small, poorly fitted or top-dose-only effect, or another doubt; inactive = no such curve, though single readings can be large; an effect the other way counts as inactive or inconclusive. Potency is read from the fitted curve at half-maximal effect.
SMILES,SMN2 splice enh,ELG1 genotoxic,FLuc counter,Rab9 promoter act,NPC1 prom act
Cc1cc(C)c(C#N)c(SCC(=O)Nc2ccc3c(c2)OCO3)n1,15.8µM*,16.4µM*,-10.0%,?,?
O=C(c1cc(-c2ccc(F)cc2)on1)N1CCOCC1,.,?,6.01µM*,1.58µM*,1.12µM*
Cc1nc2cc(-c3cccc(F)c3)nn2c(C)c1CCC(=O)NC(C)CCc1ccco1 (stereo not drawn),5.3%,-5.0%,15.1µM*,-1.8%,-0.1%
CC(C)(C)NC(=O)CSc1nnc(NC(=O)c2ccccc2Cl)s1,15.1%,7.2%,16.9µM*,10.7%,9.8%
O=C(Nc1ccc2c(c1)OCO2)c1ccc[n+]([O-])c1,-6.3%,1.4%,0.5%,7.3%,-4.4%
CNC(=O)/C(C#N)=C/c1ccc(-c2ccc(OC)cc2[N+](=O)[O-])o1,15.8µM*,12.6%,?,?,29.3%
COCCCN=C1NN=C(c2cc(C)n(-c3ccccc3)c2C)CS1,-63.0%,?,4.26µM*,1.26µM*,?
Cc1ccn2c(Nc3ccccc3C)c(-c3ccc(N4CCOCC4)cc3)nc2c1,-43.5%,.,-1.0%,.,.
CCOC(=O)c1sc(CS(=O)(=O)c2ccc(Cl)cc2)nc1C,.,0.1%,-4.6%,-3.0%,-2.9%
O=C(Nc1ccccn1)C1CCN(c2ncnc3c2nc2n3CCCCC2)CC1,.,-5.9%,-2.4%,-2.3%,-2.6%
CCCCc1ccc(-c2nc(-c3ccncc3)no2)cc1,12.6µM*,23.1µM*,1.9µM*,0.355µM*,0.447µM*
CCOC(=O)Nc1cc(C(=O)OC)ccc1C,19.4%,9.9%,-1.1%,0.5%,0.0%
CCOc1ccc(-c2nnc(SCC(=O)Nc3cccc(Cl)c3C)o2)cc1,.,.,13.5µM*,.,.
Cc1ccc(CN2CCC(CNC(=O)c3cc4ccc5cccnc5c4[nH]3)CC2)cc1,.,.,-2.0%,.,.
Cn1cccc1/C=C1\SC(=O)N(c2ccc(O)cc2)C1=O,12.6µM*,?,?,?,?
COc1ccccc1N1CCN(C(=O)/C=C/c2ccccc2)CC1,12.3%,2.5%,1.3%,-1.4%,7.7%
COC(=O)c1ccc(C(NC(=O)OCc2ccccc2)/C(C)=C/[C@@H](C)C(=O)NCc2cccnc2)cc1 (stereo partly drawn),-6.9%,.,.,.,.
CSc1nc2ccc(NC(=O)c3cccs3)cc2s1,.,16.7%,.,.,.
O=C(O)c1ccc(Nc2nc(-c3ccccc3)nc3ccccc23)cc1,.,-5.6%,21.3µM*,-8.9%,-3.8%
CCc1ccc(C2=CSC3=NCCN23)cc1,.,-1.9%,-2.8%,-2.5%,-3.3%
COc1ccc(C2Nc3ccccc3C(=O)N2c2ccc(C)cc2)cc1Cn1cc([N+](=O)[O-])cn1 (stereo not drawn),20µM*,12.2%,?,3.98µM*,3.98µM*
CCNc1nc(NCC)nc(N/N=C/c2ccc(O)c(O)c2)n1,?,?,21.3µM*,?,26.3%
Cc1oc(-c2ccc(C(=O)Nc3cccc(C(F)(F)F)c3)cc2)nc1CSc1ccccc1,.,.,-9.4%,.,.
Cc1cc(C)c(C)c(S(=O)(=O)N2CCC(C(=O)NCCCN3CCCC3=O)CC2)c1C,.,-3.1%,-1.9%,-1.6%,0.0%
COc1ccc2nc(NC(=O)c3ccc(NS(=O)(=O)c4cccs4)cc3)sc2c1,-11.9%,-1.6%,4.78µM*,-2.3%,2.7%
SMILES,SMN2 splice enh,ELG1 genotoxic,FLuc counter,Rab9 promoter act,NPC1 prom act
O=C(N/N=C/c1cn(Cc2ccccc2)c2ccccc12)c1cc(O)cc(O)c1,.,2.8%,23.9µM*,-7.0%,-3.6%
CCNc1ccc(C(=O)OCC(=O)N(Cc2ccccc2)C(C)(C)C)cc1[N+](=O)[O-],12.8%,-4.5%,3.4%,0.3%,-2.5%
CC(C)(C)n1cnc2cc(NC(=O)c3cccs3)ccc21,12.6µM*,?,7.57µM*,1.26µM*,2.51µM*
Cc1cc(N2CCCCC2)n2ncc(-c3ccc(Cl)cc3)c2n1,-15.0%,2.06µM*,2.39µM*,2.82µM*,3.98µM*
Cc1ccc(C(=O)N/C(=C/c2ccco2)C(=O)NCCc2c[nH]c3ccccc23)cc1,6.2%,1.9%,15.1µM*,-3.0%,-1.3%
COC(=O)[C@@H]1C(c2c(OC)cc(OC)cc2OC)=NO[C@H]1C(=O)OC,?,1.7%,-3.1%,-4.7%,-3.0%
Cc1ccc(C(=O)NCCSc2ccccc2)cc1S(=O)(=O)Nc1ccccc1,-22.5%,-8.7%,1.0%,-0.1%,0.9%
CC(=O)Nc1ccc(C(=O)NCCc2ccccc2)cc1,15.8µM*,?,?,?,?
COc1ccc(-n2nc([N+](=O)[O-])c(=NCCc3cccc(C)c3)n2O)cc1,.,-2.6%,-7.5%,2.24µM*,?
COc1ccc2nc(NC(=O)c3ccccc3C(=O)O)sc2c1,.,2.3%,9.53µM*,-0.5%[1.84 µM],-2.2%
CSc1ncccc1C(=O)Nc1nnc(C2CC2)s1,6.4%,3.7%,-16.7%,-1.0%,0.6%
Cc1cccc(/N=C/c2sc3ccccc3c2O)n1,.,4.61µM*,0.477µM*,?,20.7%
O=C(CCCc1ccccc1)Nc1ccc(Br)cc1F,.,?,?,24.7%,?
COc1ccc(Oc2ccc(C(F)(F)F)cc2N)cc1,.,11.1%,16.9µM*,?,17.1%
CCNC(=O)COC(=O)c1cc(-c2ccc(OC)cc2)nc2ccccc12,-1.2%,6.8%,5.36µM*,18.5%,12.9%
CN(C)c1ncccc1-c1nc2ccccc2s1,4.3%,0.0%,-13.4%,-3.2%,-1.3%
CSC1=N/C(=C\c2ccc(C)cc2)C(=O)S1,-14.2%,-1.9%,?,4.5%,-0.3%
O=C(O)CCCCCNC(=O)Nc1ccc2c(c1)OCCO2,.,5.0%,9.53µM*,-32.5%,-0.5%
Cc1ccccc1NC(=O)CCCSc1nc2ccccc2s1,0.9%,1.8%,?,-0.3%,-0.1%
N=c1nc(N)nc2n1NC(c1ccc(F)cc1)=CS2,20.3%,15.8%,15.1µM*,-1.8%,-0.7%
Cc1ccccc1NC(=O)Nc1ccc2c(c1)OCO2,.,?,?,2.82µM*,?
O=[N+]([O-])c1cc(Cl)ccc1NCCNS(=O)(=O)c1ccccc1,-19.7%,1.2%,26.9µM*,-3.3%,1.5%
COc1ccc(Br)cc1CNC(=O)C1CCCCN1S(=O)(=O)c1ccc(F)cc1 (stereo not drawn),.,.,-10.2%,.,.
Cc1cc(OC(C)C(=O)NC(Cc2c[nH]c3ccc(O)cc23)C(=O)O)c2c(C)c(C)c(=O)oc2c1 (stereo not drawn),.,4.1%,4.4%,-5.1%,-0.3%
